Experimental data as given in PubChem BioAssay (Tox21).
Results filed as inconclusive are left out. More than one record can exist for a structure, and the calls need not agree. Activity calls are given as the source filed them. Unless noted, the call rests on the fitted dose curve; in most records, active means well fitted curve in the direction sought with a large enough effect in the repeat runs; inconclusive means weak or mixed curves; inactive means no such curve, though single readings can be large; an effect the other way counts as inactive or inconclusive.

Columns and labels:
[1] = qHTS assay for small molecules that induce genotoxicity in human embryonic kidney cells expressing luciferase-tagged ATAD5 (AID 651632); further: nearly all actives have a fitted effect of over 15% in size; further: potency means the concentration at half of the fitted maximal effect
Procedure, shortened: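 Reporter cells (HEK293T) express luciferase-tagged ATAD5, a protein that accumulates after DNA damage. Treat 16 hr at 37C/5% CO2, add Amplite, wait 30 min at RT, and read luminescence.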

[2] = qHTS assay for small molecule agonists of the p53 signaling pathway - cell viability (AID 651633; calls by dose curve; further: nearly all actives have a fitted effect of over 30% in size; further: potency means the concentration at half of the fitted maximal effect)
Procedure, shortened: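 p53RE-bla cells, seeded at 4,000 per well and rested 5 h at 37 C/5% CO2, received compounds in DMSO for 16 h at 37 C. CellTiter-Glo was then added, and luminescence was read after 30 min at room temperature to gauge cytotoxicity.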

[3] = qHTS assay for small molecules that induce genotoxicity in human embryonic kidney cells expressing luciferase-tagged ATAD5 - cell viability (AID 651634; calls by dose curve; further: nearly all actives have a fitted effect of over 25% in size; further: potency means the concentration at half of the fitted maximal effect)
Procedure, shortened: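 Seeding of 2,000 HEK293T ATAD5-luciferase cells per well preceded pin-tool compound transfer. Plates sat 15.5 hr at 37C under 5% CO2, then fluorescence was read after 30 min with CellTiter-Fluor.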

[4] = qHTS assay to test for compound auto fluorescence at 535 nm (green) in HepG2 cells (AID 720675)
[5] = qHTS assay to test for compound auto fluorescence at 460 nm (blue) in HEK293 cells (AID 720678)
Procedure, shortened: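 Blue read-out at excitation 405 nm and emission 460 nm follows overnight compound exposure of HEK293 cells at 37C in 5% CO2. Activity is given as auto fluorescence equivalency to triamterene.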

[6] = qHTS assay to test for compound auto fluorescence at 590 nm (red) in HEK293 cells (AID 720679)
Procedure, shortened: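 Red channel, Ex/Em 540/590nm; signal expressed as equivalency to Rose Bengal sodium. HEK293, 2,000 cells/well, 10% dialyzed FBS; 23 nL compound pinned after 4-5 hr attachment; overnight 37C/5% CO2 before reading.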

[7] = qHTS assay to test for compound auto fluorescence at 535 nm (green) in HEK293 cells (AID 720680)
[8] = qHTS assay to test for compound auto fluorescence at 460 nm (blue) in HEK293 cell free culture (AID 720681)
Procedure, shortened: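 Test compounds were pinned into cell-free culture medium (DMEM with 10% FBS) and fluorescence was read directly at Ex/Em 405/460 nm. Signals were expressed as fluorescence equivalents of triamterene, with DMSO vehicle as control.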

[9] = qHTS assay to test for compound auto fluorescence at 535 nm (green) in HEK293 cell free culture (AID 720682)
Procedure, shortened: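 Read-out: 485/535 nm fluorescence intensity, calibrated against fluorescein. Medium only (DMEM + 10% FBS, no cells); test compound or DMSO vehicle added by pintool before plate reading.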

[10] = qHTS assay to test for compound auto fluorescence at 590 nm (red) in HEK293 cell free culture (AID 720683)
Procedure, shortened: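 Tox21 10K library compounds were pinned into cell-free DMEM with 10% FBS and fluorescence was read at excitation 540 nm. Activity is expressed as Rose Bengal sodium equivalency.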

[11] = qHTS assay to test for compound auto fluorescence at 590 nm (red) in HepG2 cell free culture (AID 720684)
Procedure, shortened: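 Measured in medium alone (MEM containing 10% FBS) following pintool addition of compound; emission at 590 nm with 540 nm excitation, referenced to Rose Bengal sodium.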

[12] = qHTS assay to test for compound auto fluorescence at 460 nm (blue) in HepG2 cell free culture (AID 720685)
Procedure, shortened: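 Compound (23 nL) or DMSO pinned into cell-free MEM with 10% FBS; blue fluorescence read at 405/460 nm excitation/emission, expressed as auto-fluorescence equivalency to triamterene.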

[13] = qHTS assay to test for compound auto fluorescence at 535 nm (green) in HepG2 cell free culture (AID 720686)
[14] = qHTS assay to test for compound auto fluorescence at 460 nm (blue) in HepG2 cells (AID 720687)
Procedure, shortened: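 Cells (2,000/well in MEM with 10% FBS) attached overnight at 37 C, then were exposed to compound or DMSO for 1 hr at 37 C, 5% CO2. Fluorescence read at Ex/Em 405/460 nm, expressed as triamterene-equivalent signal.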

[15] = qHTS assay for small molecule disruptors of the mitochondrial membrane potential (AID 720635); further: potency means the concentration at half of the fitted maximal effect
Procedure, shortened: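 HepG2 cells (2,000/well) attached overnight at 37C, then took compound for 1 hr at 37C, 5% CO2. Mito-MPS dye was added for 30 min; fluorescence was read at 490/535 nm (monomers) and 540/590 nm (aggregates).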

[16] = qHTS assay to test for compound auto fluorescence at 590 nm (red) in HepG2 cells (AID 720674)
Procedure, shortened: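 Compound auto-fluorescence is scored relative to Rose Bengal sodium, measured at 540/590 nm in live HepG2 cultures after 1 hr compound contact (37 C, 5% CO2).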

[17] = target: Glucocorticoid receptor (Homo sapiens) (UniProt P04150); test: qHTS assay to identify small molecule agonists of the glucocorticoid receptor (GR) signaling pathway (AID 720691; active means well fitted activation curve with a large enough effect in the signal ratio in the repeat runs, not every such curve was filed as active; the % refers to the signal ratio)
Sequence of Glucocorticoid receptor (Homo sapiens) (P04150 whole entry, looked up): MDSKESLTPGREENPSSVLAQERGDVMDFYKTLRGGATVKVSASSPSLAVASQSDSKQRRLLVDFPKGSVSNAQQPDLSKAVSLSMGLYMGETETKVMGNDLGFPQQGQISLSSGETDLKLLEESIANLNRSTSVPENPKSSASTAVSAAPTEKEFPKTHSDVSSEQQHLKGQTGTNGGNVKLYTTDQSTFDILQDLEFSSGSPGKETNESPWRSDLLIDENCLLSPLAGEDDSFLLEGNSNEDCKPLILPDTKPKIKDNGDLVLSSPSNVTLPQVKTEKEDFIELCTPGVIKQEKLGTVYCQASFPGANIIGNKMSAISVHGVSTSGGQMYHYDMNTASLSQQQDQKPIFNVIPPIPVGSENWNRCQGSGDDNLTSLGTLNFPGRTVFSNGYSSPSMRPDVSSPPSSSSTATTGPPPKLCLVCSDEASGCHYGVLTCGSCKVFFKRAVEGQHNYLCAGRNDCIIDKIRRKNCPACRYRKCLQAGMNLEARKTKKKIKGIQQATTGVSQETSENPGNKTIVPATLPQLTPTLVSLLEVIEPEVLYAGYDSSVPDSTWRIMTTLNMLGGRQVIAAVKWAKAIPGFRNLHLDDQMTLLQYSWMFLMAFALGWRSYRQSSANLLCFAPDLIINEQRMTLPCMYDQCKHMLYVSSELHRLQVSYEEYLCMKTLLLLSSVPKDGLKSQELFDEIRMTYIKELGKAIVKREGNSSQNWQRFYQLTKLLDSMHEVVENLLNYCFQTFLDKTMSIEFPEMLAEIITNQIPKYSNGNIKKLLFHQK
Procedure, shortened: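 Reporter read-out: fluorescence intensity following 2 h room-temperature LiveBLAzer B/G FRET substrate loading. Prior step: GR-bla HeLa cells held 4 h, then treated 18 h at 37 C.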

[18] = target: Glucocorticoid receptor (Homo sapiens) (UniProt P04150); test: qHTS assay to identify small molecule antagonists of the glucocorticoid receptor (GR) signaling pathway (AID 720692; active means well fitted inhibition curve with a large enough effect in the signal ratio in the repeat runs, not every such curve was filed as active; the % refers to the signal ratio; further: potency means the concentration at half of the fitted maximal effect)
Procedure, shortened: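 Dexamethasone (5 nM final) stimulated a stably integrated GRE-beta-lactamase reporter in HeLa cells during 18 h co-incubation with compounds; signal was quantified as fluorescence intensity of B/G FRET substrate after 2 h.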

[19] = qHTS assay for small molecule disruptors of the mitochondrial membrane potential - cell viability (AID 720634; calls by dose curve;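 further: human HepG2 liver cancer cells; series mostly up to about 83 µM; nearly all actives have a fitted effect of over 20% in size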)
Procedure, shortened: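 Measuring cytotoxicity alongside mitochondrial potential, the screen quantified ATP by luminescence in HepG2 cells after 1 hr compound incubation and a 30 min room-temperature CellTiter-Glo step.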
On the % scale 0 is the no-effect control and ±100 the full control effect.

CC1(C)C(=O)N(Br)C(=O)N1Cl
inactive: Potency [1] | Potency [2] | Potency [3] | outcome [4] | Potency [5] | outcome [6] | outcome [7] | Potency [8] | outcome [9] | outcome [10] | outcome [11] | Potency [12] | outcome [13] | Potency [14]

CC(=O)Oc1ccc2c(c1)CC[C@@H]1[C@@H]2CC[C@]2(C)[C@@H](O)CC[C@@H]12
active: Potency [15] 8.41 µM
inactive: Potency [1] | Potency [3] | outcome [16] | outcome [4] | Potency [5] | outcome [6] | outcome [7] | Potency [8] | outcome [9] | outcome [10] | outcome [11] | Potency [12] | outcome [13]

OCC1CC=CCC1 (stereo not given)
inactive: Potency [1] | Potency [2] | Potency [3] | Potency [15] | outcome [16] | outcome [4] | Potency [5] | outcome [6] | Potency [8] | outcome [9] | outcome [10] | Potency [12] | outcome [13] | Potency [14]

O=C(O)Cc1ccc(-c2ccccc2)cc1
inactive: Potency [1] | Potency [2] | Potency [3] | Potency [15] | fluorescence, % of fluorescein control [4] -0.0175% [at 18.6 µM] | fluorescence, % of triamterene [5] -0.322% [at 18.6 µM] | fluorescence, % of fluorescent control [6] -0.147% [at 18.6 µM] | fluorescence, % of fluorescein [7] -0.0578% [at 18.6 µM] | fluorescence, % of fluorescent control [8] 0% [at 18.6 µM] | activity change [9] -0.0541% [at 18.6 µM] | fluorescence, % of fluorescent control [10] 0.0962% [at 18.6 µM] | fluorescence, % of Rose Bengal [11] -0.0701% [at 18.6 µM] | fluorescence, % of fluorescent control [12] -0.109% [at 18.6 µM] | fluorescence, % of fluorescein control [13] -0.0983% [at 18.6 µM] | fluorescence, % of fluorescent control [14] -0.1% [at 18.6 µM] | Potency [17] | Potency [18]

COC(=O)[C@@H]1CC2=CC(=O)CC[C@]2(C)[C@@]23O[C@@H]2C[C@@]2(C)[C@@H](CC[C@@]24CCC(=O)O4)[C@H]13
inactive: Potency [1] | Potency [3] | outcome [16] | outcome [4] | Potency [5] | outcome [6] | outcome [7] | Potency [8] | outcome [9] | outcome [10] | outcome [11] | Potency [12] | outcome [13] | Potency [14]

C=C(C)C(=O)OCCOC(=O)CC(C)=O
inactive: Potency [1] | Potency [2] | Potency [3] | Potency [15] | outcome [4] | Potency [5] | outcome [6] | outcome [7] | Potency [8] | outcome [9] | outcome [10] | outcome [11] | Potency [12] | outcome [13] | Potency [14] | Potency [17] | Potency [18]

O=C(N/N=C/c1ccc([N+](=O)[O-])o1)c1ccc(O)cc1
inactive: Potency [1] | Potency [2] | fluorescence, relative to Rose Bengal [16] -0.334% [at 18.6 µM] | fluorescence, % of fluorescein control [4] -0.0853% [at 18.6 µM] | fluorescence, % of triamterene [5] 0.159% [at 18.6 µM] | fluorescence, % of fluorescent control [6] 0.101% [at 18.6 µM] | fluorescence, % of fluorescein [7] 0.0272% [at 18.6 µM] | fluorescence, % of fluorescent control [8] -0.307% [at 18.6 µM] | activity change [9] 0.0091% [at 18.6 µM] | fluorescence, % of fluorescent control [10] -0.537% [at 18.6 µM] | fluorescence, % of Rose Bengal [11] -0.154% [at 18.6 µM] | fluorescence, % of fluorescent control [12] -0.18% [at 18.6 µM] | fluorescence, % of fluorescein control [13] -0.0078% [at 18.6 µM] | fluorescence, % of fluorescent control [14] -0.0309% [at 18.6 µM] | Potency [17] | Potency [18]
active: Potency [15] 1.27 µM

CCCC1C(CC)=CC(CC)=CN1c1ccccc1 (stereo not given)
inactive: Potency [1] | Potency [3] | outcome [16] | outcome [4] | Potency [5] | outcome [6] | outcome [7] | Potency [8] | outcome [9] | outcome [10] | outcome [11] | Potency [12] | outcome [13] | Potency [14] | Potency [17]
active: Potency [15] 54.5 µM | Potency [18] 49 µM

COc1cc2c(cc1OC)-c1cc(=Nc3c(C)cc(C)cc3C)n(C)c(=O)n1CC2
active: Potency [2] 29.8 µM | Potency [3] 29.8 µM
inactive: Potency [1] | outcome [16] | outcome [4] | Potency [5] | outcome [6] | outcome [7] | Potency [8] | outcome [9] | outcome [10] | Potency [12] | outcome [13] | Potency [14]

CCc1nn(CCCN2CCN(c3cccc(Cl)c3)CC2)c(=O)n1CCOc1ccccc1
26.6 µM (active) and inactive: Potency [2]
inactive: Potency [1] | Potency [19] | outcome [16] | outcome [4] | Potency [5] | outcome [6] | outcome [7] | Potency [8] | outcome [9] | outcome [10] | outcome [11] | Potency [12] | outcome [13]

NC(=O)N(O)[C@@H]1COc2cc(OCc3ccccc3)ccc21
active: Potency [1] 1.54 µM
inactive: Potency [3] | Potency [19] | outcome [16] | outcome [4] | Potency [5] | outcome [6] | Potency [8] | outcome [9] | outcome [10] | outcome [11] | Potency [12] | outcome [13] | Potency [14] | Potency [17] | Potency [18]

CCCOC(=O)c1ccc(N)cc1
inactive: Potency [1] | Potency [2] | Potency [3] | Potency [15] | outcome [4] | Potency [5] | outcome [6] | outcome [7] | Potency [8] | outcome [9] | outcome [10] | outcome [11] | Potency [12] | outcome [13] | Potency [14] | Potency [17]

Cc1ccc(Nc2nccc(N(C)c3ccc4c(C)n(C)nc4c3)n2)cc1S(N)(=O)=O
inactive: Potency [1] | Potency [19] | outcome [16] | outcome [4] | Potency [5] | outcome [6] | outcome [7] | Potency [8] | outcome [9] | outcome [10] | outcome [11] | Potency [12] | outcome [13] | Potency [14]
active: Potency [3] 26.6 µM | Potency [15] 0.75 µM
